According to ChEMBL document CHEMBL3433997, “St. Jude Leishmania screening dataset” (2016):

Assays:
Assay type in all cases: functional
[1] = target: Solute carrier family 2, facilitated glucose transporter member 1 (Homo sapiens) (UniProt P11166); test: ST_JUDE_LEISH: Cytotoxicity at 2uM final concentration against transgenic Leishmania Mexicana promastigotes LmGLUT1 that are glucose transport deficient and complemented with the human glucose transporter GLUT1. Activity is measured by DNA content using SYBR green in vitro
Chain of Solute carrier family 2, facilitated glucose transporter member 1 (Homo sapiens) (P11166 whole entry): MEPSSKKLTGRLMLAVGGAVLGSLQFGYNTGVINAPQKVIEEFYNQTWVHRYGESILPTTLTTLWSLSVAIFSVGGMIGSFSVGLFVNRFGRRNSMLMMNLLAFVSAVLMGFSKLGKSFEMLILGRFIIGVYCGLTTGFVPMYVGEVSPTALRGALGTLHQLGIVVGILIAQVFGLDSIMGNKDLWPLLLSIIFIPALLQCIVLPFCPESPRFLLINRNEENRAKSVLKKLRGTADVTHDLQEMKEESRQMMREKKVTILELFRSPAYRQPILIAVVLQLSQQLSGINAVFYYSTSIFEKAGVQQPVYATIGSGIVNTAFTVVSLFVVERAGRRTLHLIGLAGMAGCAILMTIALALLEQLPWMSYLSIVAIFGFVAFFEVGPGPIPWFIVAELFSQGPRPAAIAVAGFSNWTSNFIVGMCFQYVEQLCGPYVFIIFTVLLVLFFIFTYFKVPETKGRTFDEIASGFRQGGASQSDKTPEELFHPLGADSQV

[2] = target: Hexose transporter 1 (Plasmodium falciparum) (UniProt O97467); test: ST_JUDE_LEISH: Cytotoxicity at 2uM final concentration against transgenic Leishmania Mexicana promastigotes LmPfHT that are glucose transport deficient and complemented with the Plasmodium falciparum hexose transporter. Activity is measured by DNA content using SYBR green in vitro
[3] = target: Glucose transporter (Leishmania mexicana) (UniProt O61059); test: ST_JUDE_LEISH: Cytotoxicity at 2uM final concentration against transgenic Leishmania Mexicana promastigotes LmGT2 that are glucose transport deficient and complemented with the L. Mexicana glucose transporter 2. Activity is measured by DNA content using SYBR green in vitro

Row | SMILES | inhibition [1] [%] | inhibition [2] [%] | inhibition [3] [%]
1 | CCn1cnc2c(N3CCCC3=O)cc(C(=O)N[C@@H](Cc3ccccc3)[C@H](O)CNC3CCCCC3)cc21 | 2 | 1.91 | 2.63
2 | Cc1cc(Nc2ncc3c(n2)N(C2CCC2)CC3)ccc1N1CCN(C)CC1 | 0.65 | 1.15 | 1.26
3 | COc1cc(C(=O)N2CCOC(CCN3CCC4c5ccccc5CC43)(c3ccc(Cl)c(Cl)c3)C2)cc(OC)c1OC (stereo unspecified) | 3.86 | -2.68 | 9.19
4 | Cc1cc(Nc2nc(NCc3cccnc3)nc3ccccc23)n[nH]1 | 8.58 | 10.4 | 10
5 | O=C(Nc1ccc(Cn2ncc(N3CCCNCC3)c(Cl)c2=O)cc1)Nc1ccc(C(F)(F)F)cc1 | 3.47 | 4.5 | -0.44
6 | NC(=O)Nc1ccc2c(Nc3ccc(OCc4ccccc4)cc3)ncnc2c1 | -1.45 | -0.35 | -2.05
7 | COc1ccc(F)cc1-c1cccc(CNC2CCN(CC3Cn4c(=O)ccc5ccc(F)c3c54)CC2)c1 (stereo unspecified) | 10.1 | 14.3 | 18.8
8 | Cc1[nH]c(C)c(-c2ccc(Oc3ccc(F)cc3)cc2)c(=O)c1Cl | 4.38 | 4.42 | 3.79
9 | c1cc2[nH]c(CCCCc3nc4cc(C5=N[C@H]6CCCC[C@H]6N5)ccc4[nH]3)nc2cc1C1=N[C@H]2CCCC[C@H]2N1 | 10.1 | 9.08 | 8.87
10 | CC(=O)Nc1ccc(CNCCc2ccc(NC(=O)c3cc(Cl)cc(Cl)c3)cc2)cc1 | -0.73 | 0.23 | -1.09
11 | COc1ccc(CCCc2nc(N)nc(N)c2-c2ccc(Cl)cc2)cc1 | 6.21 | 6.84 | 3.75
12 | COc1cc2nc(N3CCN(c4cc(C)ccc4C)CC3)nc(N)c2cc1OC | 1.13 | 0.08 | 0.51
